PAFAH1B3 inh: PAFAH1B3 (human) inhibition; Q15102; recombinant PAFAH1B3, FP-rhodamine probe, fluorescence polarization; inhibition, % at 3.39 µM; 0.28% of 340,000 active; AID 492972;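 active means inhibition above the screen-wide average of all tested compounds plus 3 SD, cut at about 25% in these data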;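 further: 0% = enzyme with DMSO only and 100% = wells lacking PAFAH1B3 protein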
Target sequence (Q15102 whole entry, looked up): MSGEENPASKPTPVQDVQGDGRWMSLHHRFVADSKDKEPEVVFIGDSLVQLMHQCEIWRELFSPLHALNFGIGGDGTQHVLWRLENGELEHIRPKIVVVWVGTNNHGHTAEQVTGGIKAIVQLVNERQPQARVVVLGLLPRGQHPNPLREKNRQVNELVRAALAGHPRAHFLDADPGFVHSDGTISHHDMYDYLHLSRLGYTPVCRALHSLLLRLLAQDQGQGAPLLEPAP
PME-1 inh: blocks human protein phosphatase methylesterase 1; Q9Y570; recombinant PME-1, FP-Rh probe fluorescence polarization; inhibition, % at 5.9 µM; 0.53% of 320,000 active; AID 2130;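 active means inhibition above the campaign mean of all compounds plus 3 SD, cut at about 26% in these data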;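 further: competitive labeling of PME-1 active site by serine hydrolase directed probe; 0% = PME-1 with DMSO and 100% = wells lacking PME-1 enzyme; inhibitors block probe labeling so polarization falls and inhibition rises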
Fam108B inh: Fam108B inhibition, counter-screen for RBBP9 inhibitors; inhibition, % at 9.51 µM; 0.33% of 300,000 active; recombinant Fam108B, FP-Rh probe fluorescence polarization;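 active means inhibition above the screen mean inhibition plus 3 SD, computed separately per campaign, cut at about 18% in these data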;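 further: inhibitors lower polarization as less probe binds the enzyme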
PAFAH1B2 inh: PAFAH1B2 (human) inhibition. P68402. recombinant PAFAH1B2, FP-rhodamine activity probe, fluorescence polarization. inhibition, % at 3.39 µM. 1.2% of 340,000 active. AID 492953;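 active means inhibition above the mean of all tested compounds plus 3 SD, cut at about 24% in these data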;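 further: 0% = enzyme with DMSO and 100% = wells lacking PAFAH1B2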
Target sequence (P68402 whole entry, looked up): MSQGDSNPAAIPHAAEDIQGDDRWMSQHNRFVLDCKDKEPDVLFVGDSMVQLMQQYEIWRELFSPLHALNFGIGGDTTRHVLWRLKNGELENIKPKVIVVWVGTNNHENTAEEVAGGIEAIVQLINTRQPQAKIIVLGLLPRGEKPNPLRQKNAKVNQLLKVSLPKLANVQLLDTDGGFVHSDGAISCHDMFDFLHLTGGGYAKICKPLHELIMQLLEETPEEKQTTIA
PAFAH2 FP inh: PAFAH2 (human) inhibition | Q99487 | recombinant PAFAH2, FP-rhodamine activity probe, fluorescence polarization | inhibition, % at 3.39 µM | 0.99% of 340,000 active;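 active means inhibition above the mean over all tested compounds plus 3 SD, cut at about 30% in these data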;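 further: inhibitors block probe labeling of enzyme so polarization drops; 0% = enzyme with DMSO and 100% = wells lacking PAFAH2 protein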
pPAFAH FP inh: inhibitors of human plasma PAF acetylhydrolase (pPAFAH); AID 463082; 1.5% of 330,000 active; Q13093; recombinant pPAFAH, FP-rhodamine probe fluorescence polarization; inhibition, % at 3.39 µM;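 active means inhibition above the mean inhibition across the screen plus 3 SD, cut at about 25% in these data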;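 further: inhibitors block binding of the rhodamine activity-based probe so polarization drops; 0% = enzyme with DMSO and 100% = wells lacking pPAFAH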
PAFAH2 FP conf: PAFAH2 (human) inhibition, confirmed. 65% of 2,300 active. shares compounds with PAFAH2 FP inh. AID 493030. recombinant PAFAH2, FP-rhodamine activity probe, fluorescence polarization. inhibition, % at 3.39 µM;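 active means mean inhibition over three repeats above a set limit taken from the earlier primary screen, cut at about 30% in these data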;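 further: inhibitor blocks binding of rhodamine activity probe so polarization falls; 0% = enzyme with DMSO and 100% = wells lacking PAFAH2 protein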
Starred values were filed as active, the others as inactive; nt = not tested or not shown. A selection: hits, their analogues and other compounds. The true share with any hit is near 2.9%.

SMILES | PAFAH1B3 inh | PME-1 inh | Fam108B inh | PAFAH1B2 inh | PAFAH2 FP inh | pPAFAH FP inh | PAFAH2 FP conf
COc1cc(/C=N/N=C2/C(=O)Nc3ccccc32)ccc1O | 6.5 | 13.0 | 0.9 | 4.6 | 7.5 | 3.4 | nt
O=C(CCCn1c(SCC(=O)c2ccc(O)c(O)c2)nc2ccccc2c1=O)NCC1CCCO1 (stereo unspecified) | 3.7 | 2.6 | -2.8 | 12.9 | 35.1* | 34.1* | 10.7
O=C(COc1ccc(Cl)cc1)OCC(=O)N1CCCC1 | 10.0 | 9.1 | -1.2 | 5.4 | 36.7* | 15.6 | 21.2
O=C(Nc1ccc(F)cc1)c1oc2ccccc2c1NC(=O)C1CC1 | 2.9 | -7.1 | -4.5 | 9.4 | -8.2 | -4.7 | nt
COc1ccc([N+](=O)[O-])cc1NC(=O)C(C)OC(=O)c1cccnc1 (stereo unspecified) | 7.4 | 1.6 | -1.1 | 7.7 | -5.5 | -1.5 | nt
CCCC(C)c1nc(C(N)=O)c2[nH]c(=O)n(-c3ccc(OC)c(OC)c3)c2n1 (stereo unspecified) | -2.7 | 14.8 | -7.5 | 2.0 | -2.4 | -1.2 | nt
CCN(C(=O)COC(=O)Cc1c[nH]c2ccccc12)c1c(N)n(Cc2ccccc2)c(=O)[nH]c1=O | 8.9 | 7.1 | -3.3 | 1.0 | 3.4 | 4.7 | nt
CC(C)[C@H](NC(=O)OCc1ccccc1)C(=O)OCC(=O)Nc1ccc(N2CCOCC2)cc1 | 4.0 | -2.4 | -1.2 | -2.7 | 3.7 | 9.2 | nt
Cc1cccc(C(=O)OCC(=O)NCc2cccs2)c1 | 3.3 | 1.7 | 3.6 | -4.3 | 41.1* | 6.0 | 28.9
O=C(COC(=O)c1ccco1)Nc1ccccc1[N+](=O)[O-] | 2.1 | 0.0 | 1.6 | 3.0 | 40.6* | -0.1 | 28.1
N#CC1(NC(=O)COC(=O)c2cccc(-n3cnnn3)c2)CCCCC1 | 5.0 | -4.2 | 0.3 | 7.2 | 72.8* | 0.3 | 71.9*
CC(NC(=O)COC(=O)/C=C/c1ccc2c(c1)OCO2)c1ccccc1 (stereo unspecified) | 1.1 | 2.3 | nt | 6.6 | 47.2* | 1.2 | 37.6*
CCCCN1C(=O)C(=O)N(CC(=O)Nc2ccc(OC(F)(F)F)cc2)C1=O | 5.2 | nt | nt | 0.8 | -2.2 | 1.4 | nt
CC(=O)N(c1ccc2oc(=O)sc2c1)S(=O)(=O)c1cccs1 | 4.6 | -5.3 | 3.0 | 4.1 | 23.3 | 2.4 | nt
CC1(C)CC(=O)C/C(=N/NC(=O)COc2ccc3ccccc3c2Br)C1 | 3.6 | -0.4 | -3.8 | 8.7 | 30.3* | 8.3 | 15.6
CC1=NNC(=O)C1CC(=O)N/N=C/C(C)=C/c1ccccc1 (stereo unspecified) | -3.6 | -3.9 | 1.1 | -1.8 | -2.7 | 0.4 | nt
Nc1cc(C(=O)OCC(=O)Nc2cccc(S(=O)(=O)N3CCOCC3)c2)ccc1Cl | 1.8 | nt | nt | -6.3 | 64.8* | 6.8 | 57.6*
O=C1Nc2ccccc2/C1=N\N=C\c1ccc(O)c(O)c1 | 20.8 | 2.4 | 9.1 | 11.8 | 45.8* | 5.1 | 17.7
CC(=O)N1C(C)(C)CC(=NOC(=O)c2ccccc2)CC1(C)C | 8.6 | -1.9 | -1.7 | 4.2 | 67.2* | 5.6 | 57.0*
CCOc1ccc(C(=O)OCC(=O)NCC2CCCO2)cc1 (stereo unspecified) | 6.6 | nt | nt | 5.3 | 48.0* | 3.3 | 28.1
CCS(=O)c1ccccc1C(=O)OCC(=O)Nc1cccc(S(=O)(=O)N2CCCCC2)c1 (stereo unspecified) | -7.2 | 5.1 | nt | 0.0 | 58.7* | -2.5 | 53.4*
Cc1ccc(CSc2nnc(SCC(=O)N/N=C/C=C/c3ccco3)s2)cc1 | 7.7 | -5.2 | -1.9 | -1.3 | 0.3 | 16.2 | nt
CC(C)(C)NC(=O)CN(Cc1ccccc1)S(=O)(=O)c1ccccc1 | -3.8 | 2.4 | -2.5 | 5.8 | -2.4 | -1.3 | nt
CCc1ccc(OCC(=O)NC(=S)Nc2ccc(C)cc2C)c(Br)c1 | 7.8 | -10.4 | 4.1 | -2.6 | 29.7* | -0.2 | -2.9
O=C(COC(=O)c1c(F)cccc1F)NCc1cccs1 | 12.2 | nt | nt | 4.8 | 19.7 | 5.5 | nt
O=C(Cc1ccccc1)NNC(=O)Cc1ccccc1 | 5.0 | -7.7 | -1.1 | 2.0 | 5.7 | 4.8 | nt
CC(C(=O)Nc1ccc(O)cc1)c1cccc(C(=O)c2ccccc2)c1 (stereo unspecified) | nt | 12.3 | -2.0 | nt | nt | 10.9 | nt
O=C(O)CSC1CC(=O)N(c2ccc(Cl)c(Cl)c2)C1=O (stereo unspecified) | 5.8 | -0.8 | -2.0 | 5.0 | -8.1 | 4.0 | nt
O=C1NC(=O)/C(=C/C(=O)N2CCOCC2)S1 | -2.2 | -0.1 | -0.5 | 1.6 | -3.0 | -1.6 | nt

Screens: PubChem BioAssay, The Scripps Research Institute Molecular Screening Center
